Measurements: PubChem BioAssay (NCATS)
Records with an inconclusive call do not appear. Entries that show only a call come without a potency. Values without a mark were called inactive. Active and inactive are the calls of the source. Calls come from the whole dose curve; as a rule, active = well fitted curve in the direction sought with a large enough effect; inconclusive = small, poorly fitted or top-dose-only effect, or another doubt; inactive = no such curve, though single readings can be large; an effect the other way counts as inactive or inconclusive.

Legend:
[1] = biological target: Rap guanine nucleotide exchange factor 3 (Homo sapiens) (UniProt O95398); assay: Confirmatory qHTS for antagonist of cAMP-regulated guanine nucleotide exchange factor 3 (EPAC1) (AID 1645880); note: nearly all actives have a fitted effect of over 55% in size; note: potency is the fitted concentration of half-maximal effect
Rap guanine nucleotide exchange factor 3 (Homo sapiens), sequence (O95398 whole entry, looked up): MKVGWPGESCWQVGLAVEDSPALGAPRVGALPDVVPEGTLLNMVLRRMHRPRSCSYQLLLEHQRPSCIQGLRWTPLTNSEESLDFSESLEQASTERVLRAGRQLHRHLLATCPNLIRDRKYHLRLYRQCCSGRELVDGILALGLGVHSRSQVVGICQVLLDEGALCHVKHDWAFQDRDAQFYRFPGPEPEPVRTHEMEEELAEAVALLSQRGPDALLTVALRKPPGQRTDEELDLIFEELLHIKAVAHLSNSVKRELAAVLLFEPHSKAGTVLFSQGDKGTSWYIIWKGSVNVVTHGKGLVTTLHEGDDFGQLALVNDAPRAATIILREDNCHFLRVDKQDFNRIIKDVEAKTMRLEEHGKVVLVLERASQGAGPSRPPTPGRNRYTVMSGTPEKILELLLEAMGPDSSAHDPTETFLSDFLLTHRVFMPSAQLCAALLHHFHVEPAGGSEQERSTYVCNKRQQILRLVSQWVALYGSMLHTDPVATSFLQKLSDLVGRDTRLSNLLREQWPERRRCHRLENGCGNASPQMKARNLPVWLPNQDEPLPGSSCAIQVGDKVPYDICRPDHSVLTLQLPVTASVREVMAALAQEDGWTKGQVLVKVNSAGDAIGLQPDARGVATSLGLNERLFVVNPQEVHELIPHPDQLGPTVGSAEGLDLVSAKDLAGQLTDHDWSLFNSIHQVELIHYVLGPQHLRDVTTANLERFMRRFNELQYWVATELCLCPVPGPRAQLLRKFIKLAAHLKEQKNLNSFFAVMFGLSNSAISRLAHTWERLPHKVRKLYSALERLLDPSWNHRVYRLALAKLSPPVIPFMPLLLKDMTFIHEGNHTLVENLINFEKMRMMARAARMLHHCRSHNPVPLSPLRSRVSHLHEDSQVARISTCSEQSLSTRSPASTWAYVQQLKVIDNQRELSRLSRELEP
How it was run: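 Nucleotide exchange uses 100 nM EPAC1, 250 nM RAP1B-BODIPY-GDP and 50 uM GDP, with compounds in a concentration-titration series. After 5 min at room temperature, fluorescence (480 nm ex/540 nm em) is read every 5 min for 30 min. Data are normalized to control ATA and DMSO.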

[2] = biological target: Rap guanine nucleotide exchange factor 3 (Homo sapiens) (UniProt O95398); assay: Confirmatory qHTS for agonist of cAMP-regulated guanine nucleotide exchange factor 3 (EPAC1) (AID 1645881);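 note: EPAC1 catalysed release of BODIPY-GDP from Rap1B seen as fluorescence loss; nearly all actives have a fitted effect of over 75% in size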
[3] = biological target: Rap guanine nucleotide exchange factor 4 (Homo sapiens) (UniProt Q8WZA2); assay: Confirmatory qHTS for agonist of cAMP-regulated guanine nucleotide exchange factor 4 (EPAC2) (AID 1645884);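 note: nucleotide exchange releases bodipy-GDP from Rap1 and this lowers its fluorescence; nearly all actives have a fitted effect of over 65% in size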
Rap guanine nucleotide exchange factor 4 (Homo sapiens), sequence (Q8WZA2 whole entry, looked up): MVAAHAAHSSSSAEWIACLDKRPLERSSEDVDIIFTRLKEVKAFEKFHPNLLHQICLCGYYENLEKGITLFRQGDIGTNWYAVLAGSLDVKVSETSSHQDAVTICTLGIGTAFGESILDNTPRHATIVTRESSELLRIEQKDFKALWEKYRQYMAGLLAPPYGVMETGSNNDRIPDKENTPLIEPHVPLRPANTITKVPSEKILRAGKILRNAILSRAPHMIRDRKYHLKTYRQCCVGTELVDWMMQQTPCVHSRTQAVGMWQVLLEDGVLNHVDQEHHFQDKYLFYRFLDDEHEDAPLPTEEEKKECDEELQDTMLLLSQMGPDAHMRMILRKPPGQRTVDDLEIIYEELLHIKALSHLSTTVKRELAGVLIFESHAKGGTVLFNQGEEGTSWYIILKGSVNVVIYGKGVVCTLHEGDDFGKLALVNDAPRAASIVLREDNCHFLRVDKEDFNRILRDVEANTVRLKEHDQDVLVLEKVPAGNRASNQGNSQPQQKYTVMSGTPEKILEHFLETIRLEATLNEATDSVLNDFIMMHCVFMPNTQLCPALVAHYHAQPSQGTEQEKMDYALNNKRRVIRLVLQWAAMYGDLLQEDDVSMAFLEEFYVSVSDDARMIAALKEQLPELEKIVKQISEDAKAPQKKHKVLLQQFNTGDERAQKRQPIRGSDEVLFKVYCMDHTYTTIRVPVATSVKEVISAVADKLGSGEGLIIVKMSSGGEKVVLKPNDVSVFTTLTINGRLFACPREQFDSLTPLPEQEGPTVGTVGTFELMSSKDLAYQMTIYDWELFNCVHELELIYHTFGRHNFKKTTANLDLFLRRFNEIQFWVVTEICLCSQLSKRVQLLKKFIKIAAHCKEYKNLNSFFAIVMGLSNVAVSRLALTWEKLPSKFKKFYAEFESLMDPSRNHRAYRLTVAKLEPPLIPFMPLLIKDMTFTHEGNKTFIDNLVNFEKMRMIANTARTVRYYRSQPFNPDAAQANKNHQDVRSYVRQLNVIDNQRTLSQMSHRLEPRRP

[4] = biological target: Rap guanine nucleotide exchange factor 4 (Homo sapiens) (UniProt Q8WZA2); assay: Confirmatory qHTS for antagonist of cAMP-regulated guanine nucleotide exchange factor 4 (EPAC2) (AID 1645885); note: nearly all actives have a fitted effect of over 25% in size; note: potency is the fitted concentration of half-maximal effect
[5] = biological target: Rap guanine nucleotide exchange factor 3 (Homo sapiens) (UniProt O95398); assay: Counterscreen qHTS for antagonist of cAMP-regulated guanine nucleotide exchange factor 3 (EPAC1) (AID 1645888);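 note: fluorescence loss as bound BODIPY-GDP is released from Rap1B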
How it was run: (§1)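 Rap1B-BODIPY-GDP 250 nM + GDP 50 uM; cpds 7-pt, final 9.74 nM–152 uM (activator mode) or from 7.32 nM upwards (inhibitor mode); RT; FI 480/540 nm at 5 and 30 min, then ± cAMP, reread.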

[6] = biological target: Rap guanine nucleotide exchange factor 3 (Homo sapiens) (UniProt O95398); assay: Counterscreen qHTS for agonist of cAMP-regulated guanine nucleotide exchange factor 3 (EPAC1) (AID 1645889); note: nearly all actives have a fitted effect of over 40% in size
How it was run: as §1

| Compound | Potency [1] | Potency [2] | Potency [3] | Potency [4] | Potency [5] | Potency [6] | activation [3] | activity change, negative = inhibition [5] | activation [6] | outcome [4] |
| --- | --- | --- | --- | --- | --- | --- | --- | --- | --- | --- |
| O=C(Nc1nncs1)c1ccccc1NS(=O)(=O)c1cccs1 | inactive | inactive | inactive | inactive | inactive | inactive | – | – | – | – |
| CN(CC(=O)Nc1cccc(F)c1)C(=O)CN1c2cccc3cccc(c23)S1(=O)=O | 75.7 µM (active) | inactive | inactive | inactive | inactive | inactive | – | – | – | – |
| COc1cc(OC)nc(Oc2cccc(Cl)c2C)n1 | inactive | inactive | inactive | inactive | inactive | inactive | – | – | – | – |
| Cc1ccc(S(=O)(=O)/N=C2/NC(=O)/C(=C/c3ccccc3)S2)cc1 | 42.6 µM (active) | inactive | inactive | inactive | inactive | inactive | – | – | – | – |
| O=C(CCNC(=O)c1ccc(Br)cc1)Nc1ccccc1N1CCOCC1 | inactive | inactive | inactive | inactive | inactive | inactive | – | – | – | – |
| O=C(O)c1cc(S(=O)(=O)Nc2cc(Cl)ccc2Oc2ccccc2)ccc1O | 26.9 µM (active) | inactive | inactive | inactive | inactive | inactive | – | – | – | – |
| Cc1onc(-c2ccccc2)c1C(=O)c1c[nH]c(C(=O)NCCCN2CCOCC2)c1 | inactive | inactive | – | inactive | – | – | -2.44% [at 17.1 µM, percent relative to cAMP agonist control] | -20.3% [at 30.8 µM] | -11.1% [at 30.8 µM] | – |
| COc1cc(/C=C2\SC(=S)N(C(C(=O)O)c3ccccc3)C2=O)ccc1O (configuration not stated) | 47.8 µM (active) | inactive | inactive | 42.6 µM (active) | inactive | inactive | – | – | – | – |
| Cc1ccc(-c2csc(NS(=O)(=O)c3cccc(F)c3)n2)o1 | 14.1 µM (active) | inactive | – | inactive | – | – | -0.922% [at 17.1 µM, percent relative to cAMP agonist control] | -6.02% [at 30.8 µM] | 14.9% [at 30.8 µM] | – |
| COc1ccc(N(C)C(=O)CC2(CC(=O)O)CCCCC2)cc1 | inactive | inactive | – | inactive | – | – | 8.49% [at 17.1 µM, percent relative to cAMP agonist control] | 1.07% [at 30.8 µM] | 2.37% [at 30.8 µM] | – |
| Nc1[nH]c(C(=O)c2ccccc2)c(-c2ccccc2C(F)(F)F)c1C(=O)NCCc1cccs1 | inactive | inactive | inactive | inactive | inactive | inactive | – | – | – | – |
| Cc1cc(C(=O)COC(=O)C2COc3ccccc3O2)c(C)n1CC1CCCO1 (configuration not stated) | inactive | inactive | inactive | inactive | inactive | inactive | – | – | – | – |
| Cc1nn(-c2ccccc2)c(Cl)c1/C=C1\SC(=S)NC1=O | 12 µM (active) | inactive | inactive | inactive | inactive | inactive | – | – | – | – |
| C=CCCCN(Cc1ccccc1)S(=O)(=O)c1ccccc1Br | inactive | inactive | – | inactive | – | – | 1.87% [at 17.1 µM, percent relative to cAMP agonist control] | -1.46% [at 30.8 µM] | 12.4% [at 30.8 µM] | – |
| O=C(c1ccc(Br)cc1)N(Cc1cccs1)c1ccc(F)cc1 | inactive | inactive | inactive | inactive | inactive | inactive | – | – | – | – |
| CC(=O)NC(c1ccco1)c1cc(Cl)c2cccnc2c1O (configuration not stated) | inactive | inactive | inactive | inactive | inactive | inactive | – | – | – | – |
| Cc1cc2oc(=O)c3c(c2cc1OC(=O)c1ccco1)CCCC3 | inactive | inactive | inactive | inactive | inactive | inactive | – | – | – | – |
| Cc1ccc(-n2nc3ccc(NC(=O)/C=C/c4ccco4)cc3n2)cc1 | 39.8 µM (active) | inactive | – | inactive | – | – | 5.31% [at 17.1 µM, percent relative to cAMP agonist control] | 8.52% [at 30.8 µM] | 13.9% [at 30.8 µM] | – |
| CCOCCCn1c(=N)c(C(=O)NC(C)c2ccccc2)cc2c(=O)n3cccc(C)c3nc21 (configuration not stated) | inactive | inactive | inactive | inactive | inactive | inactive | – | – | – | – |
| O=C(Cn1c(=O)oc2cc(S(=O)(=O)N3CCCCC3)ccc21)N1CCc2ccccc2C1 | inactive | inactive | inactive | inactive | inactive | inactive | – | – | – | – |
| CCOc1c(OC)cccc1C(=O)NCC1(c2ccccc2)CCCC1 | inactive | inactive | inactive | inactive | inactive | inactive | – | – | – | – |
| CCc1ccc2oc(C(=O)Nc3ccccc3OC)cc(=O)c2c1 | inactive | inactive | inactive | – | inactive | inactive | – | – | – | inactive [at 12.7 µM] |
